MBD2 DNA inh: MBD2-methylated oligo binding inhibition | TR-FRET, MBD2 binding to methylated oligonucleotide | hit rate 0.31% among 370,000 | inhibition, % at 4.4 µM; in the data active means inhibition above about 13%
PRMT1 FP inh: blocks human protein arginine methyltransferase 1; Q99873; recombinant PRMT1, activity-based probe fluorescence polarization; inhibition, % at 2.79 µM; hit rate 1.3% among 370,000;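 active means inhibition above about 21% made by adding two undisclosed values, limit read from the data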
PfG6PD inh: PfG6PD (Plasmodium falciparum) enzyme inhibition. hit rate 0.78% among 350,000. inhibition, % at 20 µM. PfGluPho enzyme, NADPH resazurin-diaphorase fluorescence;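 active means inhibition reaching at least a set limit at 20 µM in the primary screen, cut at about 59% in these data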;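 further: 0% = DMSO wells with substrate and 100% = DMSO wells lacking glucose-6-phosphate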
UHRF1 MBD2 ctr: human UHRF1 methylated DNA binding inhibitors; Q96T88; UHRF1 binding to methylated oligo, TR-FRET; inhibition, % at 4.4 µM; hit rate 0.75% among 370,000; in the data active means inhibition above about 21%;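 further: UHRF1 SRA domain binding a hemimethylated CpG hairpin DNA probe; 0% = median of test compound wells and 100% = reference inhibitor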
Target sequence (Q96T88 whole entry, looked up, the tested form may be a part): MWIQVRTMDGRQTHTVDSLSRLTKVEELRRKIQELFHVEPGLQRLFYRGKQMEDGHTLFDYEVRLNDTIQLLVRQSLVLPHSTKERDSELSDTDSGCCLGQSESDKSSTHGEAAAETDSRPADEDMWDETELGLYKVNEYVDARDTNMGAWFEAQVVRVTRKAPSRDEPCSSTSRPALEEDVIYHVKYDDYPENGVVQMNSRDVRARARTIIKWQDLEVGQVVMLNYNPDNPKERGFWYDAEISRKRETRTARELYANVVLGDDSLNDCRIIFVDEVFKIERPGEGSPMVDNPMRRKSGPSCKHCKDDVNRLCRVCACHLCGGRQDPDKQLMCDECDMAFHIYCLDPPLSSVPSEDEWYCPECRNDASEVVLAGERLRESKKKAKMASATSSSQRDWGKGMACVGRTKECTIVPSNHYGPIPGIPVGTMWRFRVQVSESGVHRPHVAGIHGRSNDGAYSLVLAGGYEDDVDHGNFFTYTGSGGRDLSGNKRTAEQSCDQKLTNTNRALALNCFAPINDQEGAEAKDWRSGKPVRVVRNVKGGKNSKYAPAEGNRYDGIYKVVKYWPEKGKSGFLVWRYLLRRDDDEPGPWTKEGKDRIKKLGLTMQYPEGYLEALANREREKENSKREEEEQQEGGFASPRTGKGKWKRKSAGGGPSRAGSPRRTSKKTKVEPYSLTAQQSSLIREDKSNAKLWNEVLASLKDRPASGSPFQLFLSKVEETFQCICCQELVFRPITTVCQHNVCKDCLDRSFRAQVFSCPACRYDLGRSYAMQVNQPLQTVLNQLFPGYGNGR
PfM18AAP inh: PfM18AAP enzyme inhibition; recombinant PfM18AAP, H-Glu-NHMec fluorogenic cleavage; inhibition, % at 7.35 µM; hit rate 1.2% among 290,000;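 active means inhibition above the campaign mean inhibition over all tested compounds plus 3 SD, cut at about 28% in these data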;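 further: 0% = plate median of test compound wells and 100% = 2 mM ZnCl2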
An asterisk follows results filed as active. Only some compounds are listed: those with a hit (about 3.3% of all), similar ones and a draw of the others.

For CCOC(=O)C1=C(Cc2ccc(OC)cc2)C(=O)c2ccccc2C1=O the results were PfG6PD inh 95* and PfM18AAP inh 7.
Screening COc1ccc(C(=O)Nc2ccccc2C(=O)NCCN2CCOCC2)cc1 returned MBD2 DNA inh 0, PRMT1 FP inh 0, PfG6PD inh 12, UHRF1 MBD2 ctr 3 and PfM18AAP inh 12.
`COc1cccc(-c2c(C(=O)N/N=C/c3ccncc3)nnn2-c2nonc2N)c1` gave MBD2 DNA inh -3, PRMT1 FP inh -7, PfG6PD inh 8, UHRF1 MBD2 ctr -2 and PfM18AAP inh 7.
For CCOC(=O)c1ccc(COC(=O)c2ccc3c(c2)-c2ccccc2C3=O)cc1 the results were MBD2 DNA inh 0, PRMT1 FP inh 2, PfG6PD inh -2, UHRF1 MBD2 ctr 1 and PfM18AAP inh 0.
For C/C(=N/Nc1ccc(C(=O)O)cc1)c1ccc(O)c(O)c1O the results were MBD2 DNA inh -2, PRMT1 FP inh 7, PfG6PD inh -3, UHRF1 MBD2 ctr -4 and PfM18AAP inh 52*.
Screening O=S(=O)(NCc1ccc2c(c1)OCO2)c1ccc2c(c1)oc1ccccc12 returned MBD2 DNA inh 3, PRMT1 FP inh 2, PfG6PD inh 31, UHRF1 MBD2 ctr 29* and PfM18AAP inh -2.
O=C(NNC(=O)c1cccs1)c1ccc([N+](=O)[O-])cc1 was read as MBD2 DNA inh -1, PRMT1 FP inh -2, PfG6PD inh -2, UHRF1 MBD2 ctr 21* and PfM18AAP inh 2.
`O=C(O)c1cc(Nc2cc(Cl)c3nonc3c2[N+](=O)[O-])ccc1O` gave MBD2 DNA inh -16, PRMT1 FP inh 65*, PfG6PD inh 20, UHRF1 MBD2 ctr -4 and PfM18AAP inh -24.
For O=C(O)Cn1c(=O)n(Cc2ccccc2)c2ccccc21 the results were MBD2 DNA inh -1, PRMT1 FP inh 0, PfG6PD inh -5, UHRF1 MBD2 ctr 28* and PfM18AAP inh -3.
Screening CC1CCN(CCc2nc3cc(NC(=O)COc4ccccc4)ccc3n2C)CC1 returned MBD2 DNA inh 12, PRMT1 FP inh 2, PfG6PD inh -10, UHRF1 MBD2 ctr 26* and PfM18AAP inh 5.
Screening O=C1[C@H](c2ccccc2)[C@@H](c2ccccc2)N1c1ccncc1 returned MBD2 DNA inh 9, PRMT1 FP inh -2, PfG6PD inh -6 and UHRF1 MBD2 ctr 22*.
For COc1ccc(/C=C/C(=O)OCC(=O)c2ccc3c(c2)NC(=O)CO3)c(OC)c1 the results were MBD2 DNA inh 3, PRMT1 FP inh 2, PfG6PD inh -17, UHRF1 MBD2 ctr 1 and PfM18AAP inh -7.
Screening COC(=O)[C@]12C[C@H](CC(=O)NCC34CC5CC(CC(C5)C3)C4)C(=O)N(Cc3cccc4ccccc34)C1=C[C@H](C1CCCC1)O[C@@H]2C returned MBD2 DNA inh -7, PRMT1 FP inh 0 and UHRF1 MBD2 ctr -3.
O/C=c1\ccc2cccc3nc(C(F)(F)F)nc1c23 was read as MBD2 DNA inh 1, PRMT1 FP inh 40*, PfG6PD inh 10, UHRF1 MBD2 ctr 4 and PfM18AAP inh 17.
`O=C(O)CSCCc1ccccn1` gave MBD2 DNA inh 10, PRMT1 FP inh 0, PfG6PD inh 10, UHRF1 MBD2 ctr 21* and PfM18AAP inh 5.
Cc1ccc(C(=O)NCCc2sc(C)nc2C)cc1 was read as MBD2 DNA inh 7, PRMT1 FP inh 23*, PfG6PD inh -1, UHRF1 MBD2 ctr 5 and PfM18AAP inh 0.
Screening O=C(OCc1ccccc1)/C(=C/c1cccc2ccccc12)NC(=O)c1ccccc1 returned MBD2 DNA inh 0, PRMT1 FP inh -3, PfG6PD inh -5, UHRF1 MBD2 ctr 8 and PfM18AAP inh -10.
For COc1ccc(C(=S)N2CCN(c3cccc(Cl)c3)CC2)c(OC)c1 the results were MBD2 DNA inh 5, PRMT1 FP inh 13, PfG6PD inh 31, UHRF1 MBD2 ctr 0 and PfM18AAP inh 10.
`C/C(=N\NC(=O)c1ccccc1C)c1ccc(NC(=O)c2cccs2)cc1` gave MBD2 DNA inh -1, PRMT1 FP inh -1, PfG6PD inh 7, UHRF1 MBD2 ctr 39* and PfM18AAP inh -9.
`Cn1nc(-c2ccccc2)c(CN2CCN(c3ncccn3)CC2)c1Cl` gave MBD2 DNA inh 7, PRMT1 FP inh 0, PfG6PD inh -2, UHRF1 MBD2 ctr 34* and PfM18AAP inh 4.
`COC(=O)[C@]12C[C@H](CC(=O)N3CCC(c4ccccc4)CC3)C(=O)N(Cc3ccc4c(c3)OCO4)C1=C[C@H](COCc1ccccc1)O[C@@H]2C` gave MBD2 DNA inh -4, PRMT1 FP inh -5 and UHRF1 MBD2 ctr 0.
For COc1ccc(CN2CC(C(=O)NCCCN3CCN(C)CC3)CC2=O)cc1 (stereo not drawn) the results were MBD2 DNA inh 18*, PRMT1 FP inh -1, PfG6PD inh -6, UHRF1 MBD2 ctr 6 and PfM18AAP inh -3.
For Cc1ccc(S(=O)(=O)N2CCC(C(=O)OCC(=O)NCCc3ccccc3)CC2)cc1C the results were MBD2 DNA inh -6, PRMT1 FP inh 2, PfG6PD inh -11 and UHRF1 MBD2 ctr 40*.
For NC(=S)N/N=C/c1cccc(O)c1O the results were MBD2 DNA inh 1, PRMT1 FP inh 10, PfG6PD inh 6, UHRF1 MBD2 ctr -2 and PfM18AAP inh 40*.
Screening CCCN1C(=O)S/C(=C/c2ccc(N3CCOCC3)o2)C1=O returned MBD2 DNA inh -2, PRMT1 FP inh 8, PfG6PD inh 49, UHRF1 MBD2 ctr 2 and PfM18AAP inh 11.
For COc1ccc(-n2c(SCC(=O)Nc3ccc(S(=O)(=O)Nc4nccs4)cc3)nnc2-c2cccs2)cc1 the results were MBD2 DNA inh 5, PRMT1 FP inh 4 and UHRF1 MBD2 ctr 1.
`O=C(CCc1nc(-c2ccccc2F)no1)NCCc1cccc(F)c1` gave MBD2 DNA inh 2, PRMT1 FP inh 7 and UHRF1 MBD2 ctr 2.
`CCCCCCc1c[nH]c2ccc(O)c(-c3ccccc3)c12` gave MBD2 DNA inh -5, PRMT1 FP inh 5 and UHRF1 MBD2 ctr -1.
For CCN(CC)S(=O)(=O)c1ccc2c(c1)nc(SCn1nnc3ccccc3c1=O)n2CC the results were MBD2 DNA inh 1, PRMT1 FP inh 22*, PfG6PD inh 1, UHRF1 MBD2 ctr 6 and PfM18AAP inh 2.
Screening O=C1Nc2cc(Cl)ccc2Nc2cscc21 returned MBD2 DNA inh -5, PRMT1 FP inh 23*, PfG6PD inh 34 and UHRF1 MBD2 ctr -7.
For CN(c1ncc(C(F)(F)F)cc1Cl)N1C(=O)c2cccc([N+](=O)[O-])c2C1=O the results were MBD2 DNA inh 1, PRMT1 FP inh -3, PfG6PD inh -8, UHRF1 MBD2 ctr 23* and PfM18AAP inh 4.
CC1(C)Cc2c(sc3ncn(N)c(=N)c23)CO1 was read as MBD2 DNA inh 0, PRMT1 FP inh 1, PfG6PD inh -2, UHRF1 MBD2 ctr -1 and PfM18AAP inh 3.
COc1cccc(C#Cc2ccc3c(c2)O[C@@H](CN(C)C(=O)c2ccccn2)[C@@H](C)CN([C@H](C)CO)S3(=O)=O)c1 was read as MBD2 DNA inh 3, PRMT1 FP inh -1, PfG6PD inh 36 and UHRF1 MBD2 ctr 22*.
